# Test results reported in paper PMC4552634, “A New Set of Chemical Starting Points with Plasmodium falciparum Transmission-Blocking Potential for Antimalarial Drug Discovery” (PLoS ONE, 2015).
# Screen size: about 13,000 compounds; about 3,200 (25%) showed an effect of 50% or more. The list shows a part of the results.
# Test system: P. falciparum stage V gametocytes
# Design: BacTiter-Glo ATP luminescence viability of purified stage V gametocytes in 384-well plates, per cent inhibition versus DMSO
# Details: 48 h, 5 µM; inhibitor
row,SMILES,% Inhibition [%]
1,O=C(C=Cc1ccc(Cl)c(Cl)c1)NCCCCCN1CCC(CCCNS(=O)(=O)c2cccc(C(F)(F)F)c2)CC1 [TCMDC-139591],107.6
2,Cc1cc(C(F)(F)F)n2nc(C(=O)N(C)Cc3cncn3Cc3ccc(F)cc3)cc2n1 [TCMDC-132466],29.43
3,CC(C)(C)c1ccc(NC(=O)c2ccc(CN3CCCN(Cc4cccc(Cl)c4)CC3)cc2)cc1 [TCMDC-136432],-29.42
4,CO/C(=C\C=C\c1cc2cc(Cl)c(Cl)cc2[nH]1)C(=O)NCCCN1CCC(c2ccccc2)CC1 [TCMDC-139272],8.329
5,Fc1ccc2[nH]cc(CCN3CCC(CNCc4ccccc4)CC3)c2c1 [TCMDC-131984],53.36
6,COc1ccc(NC(=O)[C@H](Cc2ccccc2)Nc2cc(C)nc(NCCOc3ccccc3)n2)cc1 [TCMDC-134757],13.17
7,Cc1cccc(CNc2nc(C)cc(N[C@@H](CC(C)C)C(=O)NCc3cccc(F)c3)n2)c1 [TCMDC-134890],-6.286
8,O=C(NCC1CCC(C(=O)NCCN2CCCCC2)CC1)c1ccc(O)c(-c2ccc(Cl)c(Cl)c2)c1 (stereo not drawn) [TCMDC-140889],5.118
9,O=[N+]([O-])c1cccc(C(Nc2ccccn2)c2ccc3cccnc3c2O)c1 (stereo not drawn) [TCMDC-125725],107
10,O=C(/C=C/c1ccc(Cl)c(Cl)c1)N1CCC(CN2CCC(c3c(-c4ccccc4)[nH]c4ccccc34)CC2)CC1 [TCMDC-140653],54.21
11,FC(F)(F)c1ccc2nc(-c3ccc(-c4ccc(CNCc5ccccc5)cc4)cc3)[nH]c2c1 [TCMDC-132705],55.9
12,O=C(Nc1ccc(Oc2ccccc2)cc1)N[C@H]1CCN(Cc2ccc(OCCCN3CCCCC3)cc2)C1 [TCMDC-141786],96.23
13,Fc1cccc(COc2ccc(Nc3ncnc4sc(C#C[C@H]5CC[C@H](CNCC(F)(F)F)N5)cc34)cc2Cl)c1 [TCMDC-135422],-57.82
14,CCOC(=O)[C@H](Cc1cc([N+](=O)[O-])c(Oc2ccc(OC)c(Cc3ccc(OC)c(C(C)C)c3)c2)c([N+](=O)[O-])c1)NC(=O)C(F)(F)F [TCMDC-139398],36.25
15,NC1=NC(c2ccccc2)(c2ccccn2)C(=O)N1CCCc1ccccc1 (stereo not drawn) [TCMDC-136603],9.29
16,CCc1c(CCNCCCCCCNCCc2ccc(OC)c(OC)c2CC)ccc(OC)c1OC [TCMDC-132047],111.8
17,Cc1cc(NC(=O)Nc2ccc3ncccc3c2)c2ccccc2n1 [TCMDC-139829],-30.57
18,CC1CN(Cc2ccc(-c3cccc(-c4nc5ccc(F)cc5[nH]4)c3)cc2)CC(C)O1 (stereo not drawn) [TCMDC-133813],-17.46
19,COc1ccccc1NC(=O)CSc1nc2cccnc2n1-c1ccccc1OC [TCMDC-123645],66.58
20,COc1ccc2ncc(F)c(CCN3C[C@H](CNCc4cc(F)c5c(c4)NC(=O)CO5)[C@H](O)C3)c2n1 [TCMDC-136203],28.74
21,COC(=O)c1ccc(Nc2nccc(Nc3ccc(Oc4ccccc4)cc3)n2)cc1 [TCMDC-138560],-28.54
22,CN1CCN(CC(=O)Nc2cccc(-c3ccc(-c4nc5ccc(F)cc5[nH]4)cc3)c2)CC1 [TCMDC-136978],78.56

row,SMILES,% Inhibition [%]
1,COc1ccc(C2CCN(C#N)C2)cc1OC1CCCC1 (stereo not drawn) [TCMDC-131880],32.2
2,COc1ccc2c(NN=Cc3cccc(C)n3)ccnc2c1 [TCMDC-142031],-34.06
3,CC(C)(C)c1ccc(CN2CCC(NC(=O)c3ccc(-c4ccccc4Cl)s3)CC2)cc1 [TCMDC-134351],7.857
4,CC(C)(C)c1cc(C(=O)N2CCN(c3cnccn3)CC2)n(Cc2ccccc2)n1 [TCMDC-133778],6.708
5,COc1ccc(NC(=O)Nc2ccc(-c3ccncc3)c(Cl)c2)cc1N1CCN(C)CC1 [TCMDC-139134],-28.75
6,CCNc1cc(CC)nc(Nc2ccc(C)cc2)n1 [TCMDC-133992],-2.88
7,O=C(Nc1ccc(C(=O)Nc2cccc(C3=NCCN3)c2)cc1)Nc1ccc(C2=NCCN2)cc1 [TCMDC-137196],-21.25
8,CC(=O)Nc1nnc(SCc2c(C)cc(C(C)(C)C)cc2C)s1 [TCMDC-125446],0.04812
9,N#Cc1ccc(N(CCOc2ccc(Cl)c(Cl)c2)Cc2ccccc2C(F)(F)F)cc1C(F)(F)F [TCMDC-132795],-20.83
10,O=C(Cc1cccc2ccccc12)N1CCc2cc3nccc(N4CCN5CCC[C@H]5C4)c3cc21 [TCMDC-140040],-3.161
11,COc1ccc2ncc(F)c([C@@H](O)CN3CCC(NCc4cc(C#N)c5c(c4)CCO5)CC3)c2n1 [TCMDC-136078],86.13
12,COc1cc2c(cc1OC)C(C(=O)c1ccccc1)=NCC2.Cl [TCMDC-141993],35.87
13,COc1ccc(Nc2nccc(N3CCC(NC(=O)Nc4cc(C)ccc4C)C3)n2)cc1 (stereo not drawn) [TCMDC-133615],-63.4
14,Cc1nc(NCc2ccccc2)cc(Nc2cc(NCc3ccccc3)nc(C)n2)n1 [TCMDC-137298],0.4033
15,Cc1ccc(Cn2c(N3CCC(C(=O)NCc4ccccn4)CC3)nc3ccccc32)cc1 [TCMDC-125442],35.66
16,CN(c1ccc(NC(=O)Nc2cccc(Cl)c2)cc1)c1ccnc(N)n1 [TCMDC-138782],0.5988
17,OCCCCCCNc1ccnc2[nH]c3ccc(I)cc3c12 [TCMDC-131830],10
18,COc1ccc2nc(-c3ccc(F)cc3)cc([C@@H](O)[C@@H]3C[C@@H]4CCN3CC4C=NO)c2c1 (stereo partly drawn) [TCMDC-141395],28.31
19,Oc1ccc(CCNc2nc(NCCCOc3ccccc3-c3ccc(F)cc3)nc(N3CCNCC3)n2)cc1 [TCMDC-134135],12.8
20,O=C(Nc1cc(=O)[nH]c2nc(-c3ccccc3)nn12)C1CCCCC1 [TCMDC-125474],2.661
21,O=C(c1cccs1)N1CCN(c2ccc([N+](=O)[O-])c(NC3CC3)c2)CC1 [TCMDC-123877],88.85
22,O=C(/C=C/c1ccc(Cl)c(Cl)c1)NCCCCCCN1CCCN(C(=O)Nc2cccc(C(F)(F)F)c2)CC1 [TCMDC-135934],13.78

row,SMILES,% Inhibition [%]
1,Oc1c(CN2CCC(Cc3ccccc3)CC2)cc(Cl)c2cccnc12 [TCMDC-124594],97.81
2,O=C(Nc1cccc(-c2ccc(-c3nc4ccc(F)cc4[nH]3)cc2)c1)Nc1ccc(F)c(F)c1F [TCMDC-133231],-4.749
3,c1ccc2cc3c(NCCN4CCOCC4)ccnc3cc2c1 [TCMDC-125814],-3.95
4,O=C(C1CCCCC1)N1CCOC(CCN2CCC(c3ccccc3)CC2)(c2ccc(Cl)c(Cl)c2)C1 (stereo not drawn) [TCMDC-135329],-33.1
5,COc1cc2nc(NCc3ccc(S(N)(=O)=O)cc3)nc(Nc3ccc(Oc4ccccc4)cc3)c2cc1OC [TCMDC-138256],65.95
6,CCN(CC)CCCC(C)Nc1c2cc(OC)ccc2nc2cc(Cl)c([N+](=O)[O-])cc12 (stereo not drawn) [TCMDC-138329],-1.262
7,COc1ccc(N2CCN(CCCCNC(=O)c3ccc(NC(=O)c4cccc(Cl)c4)cc3)CC2)c(OC)c1 [TCMDC-138183],74.19
8,CNC(=O)C(NC(=O)c1ccccc1C(=O)OC)c1ccccc1 (stereo not drawn) [TCMDC-137226],6.158
9,O=C(c1cccc(COc2ccc3c(c2)CCN(C2CCCC2)CC3)c1)N1CCN(c2ccncc2)CC1 [TCMDC-134128],76.76
10,CCOc1ccc(C=CC(=O)Nc2ccc3nc(N4CCN(C)CC4)cc(C)c3c2)cc1OC [TCMDC-125866],-25.94
11,CCc1c(C)nc(-n2nc(C)cc2NC(=O)c2cccc3ccccc23)[nH]c1=O [TCMDC-124936],19.12
12,Cc1ccc(CNC(=O)[C@H](CC(C)C)Nc2cc(C)nc(Nc3ccccc3)n2)cc1 [TCMDC-134740],5.216
13,Cc1nc2ccc3nc(NC(=O)c4ccno4)sc3c2s1 [TCMDC-124989],-34.07
14,CC1CN(c2cnn(Cc3cccc(NC(=O)Nc4ccc(F)cc4[N+](=O)[O-])c3)c(=O)c2Cl)CC(C)N1 (stereo not drawn) [TCMDC-141934],17.4
15,CC1(C)N=C(N)N=C(N)N1OCc1cc(Cl)c(CON2C(N)=NC(N)=NC2(C)C)cc1Cl [TCMDC-131624],88.84
16,O=C(Nc1cccc(CN2CCCN(Cc3ccsc3)CC2)c1)c1ccc(-c2ccccc2)cc1 [TCMDC-141840],82.52
17,COc1cc2ccccc2cc1OCCCN1CCN(CC(c2ccc(F)cc2)N2CCN(C(C)C)CC2)CC1 (stereo not drawn) [TCMDC-135496],103.4
18,Cc1[nH]c(C)c(-c2ccc(-c3cccc(Cl)c3)nc2)c(=O)c1Cl [TCMDC-136300],76.37
19,O=C(NCCN1CCOCC1)c1ccc(O)c(-c2cccc(C(F)(F)F)c2)c1 [TCMDC-140162],21.52
20,O=c1ccc2ncc(Cl)c3c2n1CC3CN1CCC(NCc2cc3c(cn2)OCCO3)CC1 (stereo not drawn) [TCMDC-135967],20.98
21,CCOCCCn1c(=N)c(C(=O)NC(C)c2ccccc2)cc2c(=O)n3cccc(C)c3nc21 (stereo not drawn) [TCMDC-124348],9.74
22,COc1ccc2nccc([C@@H](O)CN3CCC(NCc4cc5c(F)ccc(F)c5[nH]4)CC3)c2c1 [TCMDC-140739],-16.25
